Measurements from PubChem BioAssay (NCI).
This is part of a sample that, as a whole, favours compounds with a hit. Of some 79,000 tested, about 15% had one in any assay. A number with no mark means an inactive call. The source made the active and inactive calls. Cut-off read from the data, not from the text of the source: active = growth inhibition above about 70%; inactive = the rest.

Experiments:
[1] = NCI Yeast Anticancer Drug Screen. Data for the rad50 strain (AID 155);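 note: 0% = growth of vehicle-only cultures of the same strain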; conditions: S. cerevisiae rad50 strain growth inhibition; at 50.0 µM; active compounds read high
Method in brief: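 Yeast carrying a defined DNA repair defect were exposed to test compounds, and growth was compared with vehicle-treated controls to give percent inhibition.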

[2] = NCI Yeast Anticancer Drug Screen. Data for the mec2-1 strain (AID 157); conditions: S. cerevisiae mec2-1 strain, at 50.0 µM, active compounds read high
Method in brief: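 mec2-1 yeast strain, carrying an alteration in DNA damage repair or cell cycle control, was exposed to compounds; growth inhibition was measured relative to vehicle-treated controls.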

[3] = NCI Yeast Anticancer Drug Screen. Data for the sgs1 mgt1 strain (AID 161);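 note: 0% = growth of cultures given vehicle only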; conditions: S. cerevisiae sgs1 mgt1 strain, at 50.0 µM, active compounds read high
Method in brief: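 Compounds are added to genetically altered yeast, and growth is compared with cultures given vehicle alone to give percent inhibition.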

[4] = NCI Yeast Anticancer Drug Screen. Data for the cln2 rad14 strain (AID 165);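 note: 0% = growth equal to vehicle treated cultures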; conditions: S. cerevisiae cln2 rad14 strain, at 50.0 µM, active compounds read high
Method in brief: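 Yeast carrying cln2 and rad14 alterations (cell cycle control and DNA damage repair) were exposed to compounds. Growth inhibition was measured against vehicle-treated controls.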

[5] = NCI Yeast Anticancer Drug Screen. Data for the bub3 strain (AID 167); conditions: S. cerevisiae bub3 mutant strain, at 50.0 µM, active compounds read high
Method in brief: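 Compounds were applied to a genetically altered yeast strain carrying a cell-cycle control defect. Growth inhibition was scored against vehicle-treated controls.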

[6] = NCI Yeast Anticancer Drug Screen. Data for the mlh1 rad18 strain (AID 175); conditions: S. cerevisiae mlh1 rad18 strain growth inhibition; at 50.0 µM; active compounds read high
Method in brief: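 Growth inhibition of the yeast strain was measured after compound exposure and expressed relative to vehicle-treated controls. The strain carries defined defects in DNA damage repair.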

| SMILES | growth inhibition [1] | growth inhibition [2] | growth inhibition [3] | growth inhibition [4] | growth inhibition [5] | growth inhibition [6] |
| --- | --- | --- | --- | --- | --- | --- |
| FC(F)(F)c1ccc(C=NC23CC4CC(CC(C4)C2)C3)cc1 | -8.85% | -9% | -16.2% | -27.1% | -18.9% | -30.9% |
| CCOC1(c2ccccc2)CCNCC1 | 21.9% | -0.65% | 29.4% | 15.7% | 16.3% | 12.9% |
| O=C(O)CCCSc1ccc2ccccc2c1 | 48.5% | 3.75% | 45.6% | 24.9% | 4.55% | 38.3% |
| O=C(Oc1ccn(C2OC(CO)C(O)C2O)c(=O)c1)C12CC3CC(CC(C3)C1)C2 (stereo unspecified) | 36.1% | 11.6% | 25.2% | 25.4% | 0.95% | 36.2% |
| O=C(CCCCCCCC(=O)OC(CCC1CCCO1)CCC1CCCO1)OC(CCC1CCCO1)CCC1CCCO1 (stereo unspecified) | 6.1% | -18.6% | -4.5% | -9.75% | -6.5% | 7.05% |
| OC1COCCC(O)(CNCc2ccccc2)C1O (stereo unspecified) | 7.4% | 16.6% | -3.95% | 8.15% | -6.95% | -9.1% |
| CC/C(C)=N\NC(=O)CC(=O)N/N=C(/C)CC | -8.35% | 1.45% | -7% | -61.6% | -4% | -17.1% |
| Cc1nnc(N=Nc2c(O)[nH]c3ccccc23)[nH]c1=O | 7.05% | 1.2% | -6.65% | -0.2% | 2.65% | 16.1% |
| CC1=COC(=O)[C@@H]2[C@@H](C)CC[C@@H]12 | 1.1% | -3.65% | -9.6% | 10.3% | 6.05% | -4.2% |
| COC1=NC(NC2OCC(O)C(O)C2O)=C(NC(C)=O)CN1C (stereo unspecified) | -46.5% | -41.4% | -20.1% | -3.65% | -31.7% | -22.4% |
| COC(=O)C1C(O)C(C)C(O)C(C)(O)C=C(C)C2=C3C(=C(C)C(=O)c4c(O)c(c(C)c(OC(C)=O)c43)NC(=O)C(C)=C/C=C\C(C)(O)C(O)C(C)C1O)OCO2 (stereo unspecified) | 14.3% | 1.65% | 0.85% | -1.55% | 3.85% | 6.25% |
| COc1ccc(CC(C)C(C)Cc2ccc(OC)c(OC)c2)cc1OC (stereo unspecified) | 4.9% | 9.15% | 1.6% | -4.75% | 4.25% | -3.6% |
| COC(=O)N1C(C#N)=CCc2ccccc21 | 26.4% | 31.2% | 16.9% | -6.25% | 3.8% | 5.65% |
| O=C(O)c1ccccc1Cc1c[nH]c2ccccc12 | -37.3% | 4.95% | -0.8% | -15.3% | 41.3% | -5.05% |
| O=S1(=O)NC2CCC3NS(=O)(=O)NC4CCC(N1)N4S(=O)(=O)N23 (stereo unspecified) | -3.75% | -17.4% | -4.1% | 6.6% | -0.55% | -8.25% |
| CC[n+]1ccnc2ccccc21 | -11.6% | -8% | -1.35% | -7.9% | 11.6% | 14% |
| CCCC(=O)NS(=O)(=O)c1ccc(C)cc1 | 2.85% | 7.3% | 3.45% | -24.9% | 0.25% | 5.75% |
| N#Cc1cccc(-c2ccc(-c3ccccc3)o2)c1 | 31.6% | 27.4% | 27.1% | -7.25% | 60.9% | 20.4% |
| O=C(CN1CCCC1)Nc1ccc2sc3ccccc3c(=O)c2n1 | 17.2% | -29.7% | -5.75% | 21.6% | 11% | 3.55% |
| O=C1CSC(c2ccc([N+](=O)[O-])cc2)N1c1nncs1 (stereo unspecified) | -10.9% | -6.8% | 7.25% | -2.65% | -8.7% | 0.55% |
| NC(=Nc1ccc(Br)cc1)/N=C(/N)Nc1cccc(S(=O)(=O)Nc2ncc(Cl)cn2)c1 | 10.2% | -8.75% | 25.2% | 15.8% | 1.95% | 4.95% |

| SMILES | growth inhibition [1] | growth inhibition [2] | growth inhibition [3] | growth inhibition [4] | growth inhibition [5] | growth inhibition [6] |
| --- | --- | --- | --- | --- | --- | --- |
| CCOC(=O)C1SC(=Nc2ccc(Cl)c(Cl)c2)N=C1C (stereo unspecified) | -29.9% | -2.8% | -6.4% | 5.9% | -11.7% | -10.1% |
| COc1nc2n[nH]nc2c(=O)n1C | -5.75% | -10.8% | -13.1% | 13.7% | -5.1% | -21.6% |
| CN(C)CCCCCCNCCC#N | 21.2% | -27.8% | -8.4% | -8.85% | -28.4% | -1.6% |
| O=C1NN=CN2C(=O)CCC12 (stereo unspecified) | 26.4% | 3.45% | 14.3% | 4.15% | 14.4% | -3.4% |
| Cc1cccc(C(=O)NC(C)C)c1 | -7.75% | -40% | -5.9% | 15.8% | -4.95% | -19.6% |
| O | 13.2% | 9.15% | 17% | 6.2% | -16.8% | -4% |
| NC(N)=NC(N)=Nc1c(F)c(F)c(F)c(F)c1F | -17.4% | -33.1% | -11.8% | -14.5% | -3.6% | -20.6% |
| COc1cc2c(cc1O)C(C)C(c1ccccc1)O2 (stereo unspecified) | 3.95% | 4.8% | 9.45% | -21.1% | 7.15% | 13.2% |
| COc1ccccc1N=Nc1c(-c2ccccc2)nn(C(N)=S)c1-c1ccccc1 | 35% | -5.75% | 19.4% | 12.2% | -0.05% | 6.6% |
| FC(F)(F)c1ccc(Cl)c(N=C=S)c1 | -26.1% | -9.15% | 31.4% | -108% | -21.8% | -4.7% |
| CC1=CC(=O)C(O)C2(C)C(CCC3(C)OCCO3)C=C(O[Si](C)(C)C(C)(C)C)CC12 (stereo unspecified) | 21.6% | -2.5% | 1.2% | 18.4% | 5.15% | 7% |
| O=C1CCCC2C(O)CCC[C@H]12 (stereo partly specified) | -9% | -2.9% | -21.8% | 1% | -7.7% | -1.9% |
| COC(=O)c1cc2c3c(ccc2[nH]1)N(C(=O)c1cc2c4c(ccc2[nH]1)N(C(=O)c1cc2c5c(ccc2[nH]1)N(C(N)=O)CC5)CC4)CC3 | 18.8% | 5.05% | -2.05% | 15.7% | 29.8% | 11.9% |
| N#CCCOCC(COCCC#N)(COCCC#N)COCCC#N | -11.9% | -24.4% | -7.55% | 10% | -12.9% | -2.25% |
| O=c1n(-c2ccc(Cl)c(Cl)c2)c(=O)n(-c2ccc(Cl)c(Cl)c2)c(=O)n1-c1ccc(Cl)c(Cl)c1 | 3.5% | 5.25% | 9.35% | -44.1% | -3.85% | 4.3% |
| NC(N)=N/N=C/c1c(Cl)nc2sccn12 | -11.4% | -64.8% | -17.5% | -30.3% | -8.8% | -5.6% |
| Nc1nc(N)c(-c2ccc(Cl)c(Cl)c2)c(COc2cccc3ccccc23)n1 | 98.7% (active) | 99% (active) | 99.2% (active) | 96.5% (active) | 98.1% (active) | 98.7% (active) |
| Nc1ccc(C(=O)c2ccccc2)cc1 | 33.2% | 13.9% | 25.4% | -8.55% | -1.55% | 4.9% |
| Ic1cc2c(cc1CNCc1ccccc1)OCO2 | 11.7% | -19.6% | 26.7% | -56.4% | 2.6% | 7.2% |
| CCOC(=O)c1c([N+](=O)[O-])cnn1C1OC(COC(C)=O)C(OC(C)=O)C1OC(C)=O (stereo unspecified) | 6.4% | -2% | 4.6% | 15.2% | 7.9% | 6.85% |
